Our source for the growth values is the supplement of paper PMC9262897, “Low-cost anti-mycobacterial drug discovery using engineered E. coli” (Nature Communications, 2022).

Counter-ions that a name gives are not always drawn. ± gives the standard deviation of the averaged measurements.

Common to all, as to assay: growth (OD600 after 10 h); higher = more growth (less inhibition)
Test [1] has as its system E. coli TESEC Alr+ wild-type control. To be noted: compound 0.1 mM; raw OD600 reference: median of DMSO wells 0.241, cell-free background 0.041. How it is done:
(§1)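 TESEC Mtb Alr E. coli, or the Alr+ wild-type control, in 384-well plates with Prestwick library compounds at 0.1 mM and 1% DMSO, across arabinose induction levels of 1E3 to 1E7 nM. Growth is read as OD600 after 10 h at 37 °C in triplicate biological replicates.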

For test [2], the system named is E. coli TESEC Mtb Alr. To be noted: compound 0.1 mM. How it is done:
as §1

Another test concerns E. coli TESEC Mtb Asd. To be noted: compound 0.1 mM. As to the method: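 TESEC E. coli strains in which the native enzyme is deleted and replaced by arabinose-inducible Mtb Asd, DapB, CysH or TrpD, each grown in its selective medium. Strains were screened against the Prestwick library at 0.1 mM and 1% DMSO in 384-well format at low and high arabinose induction. Growth is read as OD600 after 10 h in triplicate.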

Test [3] concerns E. coli TESEC Alr+ wild-type control. The note with it: compound 0.1 mM; raw OD600 reference: median of DMSO wells 0.49, cell-free background 0.052. As to the method:
(§2)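 TESEC Mtb Alr E. coli (ΔaraC ΔtolC ΔentC Δalr ΔdadX, arabinose-inducible Mtb Alr) or the Alr+ wild-type control strain, grown in defined M9-fructose medium without D-alanine in 96-well plates with Prestwick library compounds at 0.1 mM and 1% DMSO. Low Alr induction is 0.1 µM arabinose and high induction is 10 mM arabinose.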

Test [4] has as its system E. coli TESEC Mtb Alr. The note with it: compound 0.1 mM. How it is done:
as §2
This is another data set of the same source.

Setting [5] is: arabinose 1000 nM, raw OD600 reference: median of DMSO wells 0.294, cell-free background 0.041.
Where [6] appears, read: arabinose 10000 nM, raw OD600 reference: median of DMSO wells 0.264, cell-free background 0.041.
Where [7] appears, read: arabinose 100000 nM, raw OD600 reference: median of DMSO wells 0.201, cell-free background 0.041.
[8] abbreviates: arabinose 1000000 nM, raw OD600 reference: median of DMSO wells 0.193, cell-free background 0.041.
Where [9] appears, read: arabinose 10000000 nM, raw OD600 reference: median of DMSO wells 0.146, cell-free background 0.041.
Where [10] appears, read: arabinose induction (level): High, raw OD600 reference: median of DMSO wells 0.331, cell-free background 0.041.
Where [11] appears, read: arabinose induction (level): Low, raw OD600 reference: median of DMSO wells 0.417, cell-free background 0.041.
The mark [12] stands for this setting: arabinose 100 nM, raw OD600 reference: median of DMSO wells 0.413, cell-free background 0.052.
Where [13] appears, read: arabinose 10000000 nM, raw OD600 reference: median of DMSO wells […], cell-free background 0.052.

For the molecule `CC(Cc1cccc(C(F)(F)F)c1)NCCOC(=O)c1ccccc1` (centres undefined) [Benfluorex], the growth in test [1] was found to be 0.174 ± 0.0053; in the test on E. coli TESEC Mtb Alr [2] (setting [5]), 0.15 ± 0.094; in the test with E. coli TESEC Mtb Alr [2] (setting [6]), 0.163 ± 0.0039; in the test on E. coli TESEC Mtb Alr [2] (setting [7]), 0.209 ± 0.0022; with E. coli TESEC Mtb Alr [2] (setting [8]), 0.0479 ± 0.0001; in the test with E. coli TESEC Mtb Alr [2] (setting [9]), 0.0634 ± 0.0014. Moreover, the growth in the test on E. coli TESEC Mtb Asd (setting [10]) turned out to be 0.163 ± 0.014; in the test on E. coli TESEC Mtb Asd (setting [11]), 0.153 ± 0.0072; in test [3] it was 0.405 ± 0.013; in the test with E. coli TESEC Mtb Alr [4] (setting [12]) it was 0.411 ± 0.01; in the test on E. coli TESEC Mtb Alr [4] (setting [13]), 0.0607 ± 0.0052.
`CCC(=O)O[C@]1(C(=O)SCF)[C@H](C)C[C@H]2[C@@H]3C[C@H](F)C4=CC(=O)C=C[C@]4(C)[C@@]3(F)[C@@H](O)C[C@@]21C` [Fluticasone propionate]: the growth in test [1] stood at 0.233 ± 0.0036; in the test with E. coli TESEC Mtb Alr [2] (setting [5]) it was 0.29 ± 0.013; in the test with E. coli TESEC Mtb Alr [2] (setting [6]) it was 0.274 ± 0.021; with E. coli TESEC Mtb Alr [2] (setting [7]), 0.21 ± 0.012; with E. coli TESEC Mtb Alr [2] (setting [8]), 0.201 ± 0.013; with E. coli TESEC Mtb Alr [2] (setting [9]) it was 0.149 ± 0.0044. For the same molecule, the growth in the test on E. coli TESEC Mtb Asd (setting [10]) was 0.258 ± 0.058; in the test with E. coli TESEC Mtb Asd (setting [11]), 0.36 ± 0.046; in test [3], 0.576 ± 0.026; in the test with E. coli TESEC Mtb Alr [4] (setting [12]) it was 0.453 ± 0.01; with E. coli TESEC Mtb Alr [4] (setting [13]), 0.381 ± 0.034.
On to `NS(=O)(=O)c1cc2c(cc1Cl)NC(C(Cl)Cl)NS2(=O)=O` (centres undefined) [Trichlormethiazide], for which the growth in test [1] amounted to 0.243 ± 0.0058; with E. coli TESEC Mtb Alr [2] (setting [5]), 0.296 ± 0.021; in the test on E. coli TESEC Mtb Alr [2] (setting [6]), 0.278 ± 0.0046; in the test on E. coli TESEC Mtb Alr [2] (setting [7]) it was 0.2 ± 0.013; in the test with E. coli TESEC Mtb Alr [2] (setting [8]) it was 0.195 ± 0.015; in the test on E. coli TESEC Mtb Alr [2] (setting [9]), 0.139 ± 0.0024. Moreover, the growth in the test on E. coli TESEC Mtb Asd (setting [10]) came to 0.331 ± 0.037; in the test with E. coli TESEC Mtb Asd (setting [11]), 0.448 ± 0.033; in test [3], 0.631 ± 0.095; with E. coli TESEC Mtb Alr [4] (setting [12]), 0.408 ± 0.0097; in the test with E. coli TESEC Mtb Alr [4] (setting [13]), 0.357 ± 0.01.
For the molecule `CC(=O)[C@H]1CC[C@H]2[C@@H]3CC=C4C[C@@H](O)CC[C@]4(C)[C@H]3CC[C@]12C` [Pregnenolone], the growth in test [1] turned out to be 0.166 ± 0.0078; in the test with E. coli TESEC Mtb Alr [2] (setting [5]), 0.235 ± 0.015; in the test on E. coli TESEC Mtb Alr [2] (setting [6]), 0.239 ± 0.016; with E. coli TESEC Mtb Alr [2] (setting [7]), 0.173 ± 0.029; in the test with E. coli TESEC Mtb Alr [2] (setting [8]) it was 0.136 ± 0.0035; with E. coli TESEC Mtb Alr [2] (setting [9]), 0.159 ± 0.0019. For the same molecule, the growth in the test with E. coli TESEC Mtb Asd (setting [10]) was determined as 0.168 ± 0.026; in the test on E. coli TESEC Mtb Asd (setting [11]), 0.343 ± 0.034; in test [3], 0.458 ± 0.0056; in the test with E. coli TESEC Mtb Alr [4] (setting [12]), 0.398 ± 0.0084; in the test with E. coli TESEC Mtb Alr [4] (setting [13]), 0.2327 ± 0.0018.
On to `CCCCN(CCCC)CCCOC(=O)c1ccc(N)cc1` [Butacaine], for which the growth amounted to 0.2003 ± 0.0014 in test [1]; 0.284 ± 0.019 in the test on E. coli TESEC Mtb Alr [2] (setting [5]); 0.275 ± 0.01 with E. coli TESEC Mtb Alr [2] (setting [6]); 0.181 ± 0.013 in the test with E. coli TESEC Mtb Alr [2] (setting [7]); 0.189 ± 0.0068 in the test with E. coli TESEC Mtb Alr [2] (setting [8]); 0.14 ± 0.0032 with E. coli TESEC Mtb Alr [2] (setting [9]). Also, the growth in the test with E. coli TESEC Mtb Asd (setting [10]) was 0.275 ± 0.029; in the test on E. coli TESEC Mtb Asd (setting [11]), 0.445 ± 0.06; in test [3], 0.474 ± 0.038; in the test on E. coli TESEC Mtb Alr [4] (setting [12]), 0.408 ± 0.013; with E. coli TESEC Mtb Alr [4] (setting [13]), 0.337 ± 0.019.
Take `COc1cc2nc(N3CCN(C(=O)c4ccco4)CC3)nc(N)c2cc1OC` [Prazosin hydrochloride]: the growth in test [1] turned out to be 0.242 ± 0.0066; in the test with E. coli TESEC Mtb Alr [2] (setting [5]), 0.319 ± 0.019; in the test with E. coli TESEC Mtb Alr [2] (setting [6]), 0.239 ± 0.0065; in the test on E. coli TESEC Mtb Alr [2] (setting [7]) it was 0.185 ± 0.008; with E. coli TESEC Mtb Alr [2] (setting [8]) it was 0.147 ± 0.015; in the test with E. coli TESEC Mtb Alr [2] (setting [9]) it was 0.226 ± 0.0067. The growth with E. coli TESEC Mtb Asd (setting [10]) was 0.263 ± 0.09; in the test with E. coli TESEC Mtb Asd (setting [11]) it was 0.348 ± 0.091; in test [3] it was 0.498 ± 0.007; in the test on E. coli TESEC Mtb Alr [4] (setting [12]), 0.399 ± 0.013; in the test with E. coli TESEC Mtb Alr [4] (setting [13]), 0.3092 ± 0.0026.
Regarding `Clc1ccc(CCC(Cn2ccnc2)Sc2c(Cl)cccc2Cl)cc1` (centres undefined) [Butoconazole nitrate], the growth in test [1] is 0.0548 ± 0.0082; with E. coli TESEC Mtb Alr [2] (setting [5]) it was 0.0578 ± 0.0014; with E. coli TESEC Mtb Alr [2] (setting [6]), 0.066 ± 0.0018; in the test on E. coli TESEC Mtb Alr [2] (setting [7]), 0.0622 ± 0.00087; in the test on E. coli TESEC Mtb Alr [2] (setting [8]), 0.0664 ± 0.00089; in the test with E. coli TESEC Mtb Alr [2] (setting [9]) it was 0.0514 ± 0.0014. The growth in the test with E. coli TESEC Mtb Asd (setting [10]) was determined as 0.0629 ± 0.00052; with E. coli TESEC Mtb Asd (setting [11]), 0.0669 ± 0.0063; in test [3], 0.0876 ± 0.003; in the test on E. coli TESEC Mtb Alr [4] (setting [12]) it was 0.1 ± 0.057; with E. coli TESEC Mtb Alr [4] (setting [13]) it was 0.115 ± 0.013.
Take `CC1(C)O[C@@H]2C[C@H]3[C@@H]4CCC5=CC(=O)C=C[C@]5(C)[C@H]4[C@@H](O)C[C@]3(C)[C@]2(C(=O)CO)O1` [Desonide]: the growth worked out at 0.185 ± 0.0048 in test [1]; 0.252 ± 0.0091 with E. coli TESEC Mtb Alr [2] (setting [5]); 0.254 ± 0.011 in the test on E. coli TESEC Mtb Alr [2] (setting [6]); 0.172 ± 0.014 with E. coli TESEC Mtb Alr [2] (setting [7]); 0.15 ± 0.005 in the test with E. coli TESEC Mtb Alr [2] (setting [8]); 0.144 ± 0.0029 in the test on E. coli TESEC Mtb Alr [2] (setting [9]). For the same molecule, the growth in the test with E. coli TESEC Mtb Asd (setting [10]) is 0.208 ± 0.0068; in the test on E. coli TESEC Mtb Asd (setting [11]), 0.378 ± 0.065; in test [3], 0.496 ± 0.062; in the test with E. coli TESEC Mtb Alr [4] (setting [12]), 0.414 ± 0.011; in the test on E. coli TESEC Mtb Alr [4] (setting [13]) it was 0.302 ± 0.019.
In the case of `NC(=O)c1ccc[n+]([C@@H]2O[C@H](COP(=O)([O-])OP(=O)(O)OC[C@H]3O[C@@H](n4cnc5c(N)ncnc54)[C@H](O)[C@@H]3O)[C@@H](O)[C@H]2O)c1` [Nadide], the growth in test [1] is 0.282 ± 0.006; with E. coli TESEC Mtb Alr [2] (setting [5]) it was 0.363 ± 0.018; with E. coli TESEC Mtb Alr [2] (setting [6]), 0.339 ± 0.0072; in the test with E. coli TESEC Mtb Alr [2] (setting [7]) it was 0.238 ± 0.031; in the test on E. coli TESEC Mtb Alr [2] (setting [8]), 0.245 ± 0.0026; in the test with E. coli TESEC Mtb Alr [2] (setting [9]), 0.175 ± 0.0086. The growth with E. coli TESEC Mtb Asd (setting [10]) is 0.428 ± 0.012; in the test with E. coli TESEC Mtb Asd (setting [11]) it was 0.441 ± 0.0097; in test [3], 0.564 ± 0.14; in the test on E. coli TESEC Mtb Alr [4] (setting [12]), 0.415 ± 0.025; in the test with E. coli TESEC Mtb Alr [4] (setting [13]), 0.416 ± 0.0063.
